Compound activity deposited in PubChem BioAssay by National Center for Advancing Translational Sciences (NCATS).
Mito fusion act: qHTS Assay for Small Molecule Inhibitors of Mitochondrial Division or Activators of Mitochondrial Fusion | S. cerevisiae fusion-defective mutant growth rescue, CellTiterGlo 48 h | Potency, µM (top dose mostly 46.1 µM), without a hit: at the top dose growth rescue (activation), most hits filed as activators | hit rate 0.23% among 320,000; further: potency means the concentration at half of the fitted maximal effect; % of control where 0% means no effect; nearly all actives have a fitted effect of over 45% in size
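Compounds are tested for their ability to restore growth of mitochondrial fusion-defective yeast strains at non-permissive 37C in YPEG medium over 48 hours. Viability is quantified by luciferase luminescence.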
A549 tox: Nrf2 qHTS screen for inhibitors: counterscreen for cytotoxicity; A549 ARE-Fluc cells, CellTiter-Fluor viability, 18-24 h; Potency, µM (highest dose often 46 µM), without a hit: at the highest dose activity change, negative = cytotoxicity, most hits filed as inhibitors; hit rate 0.16% among 390,000; AID 504648, 2011; further: potency means the concentration at half of the fitted maximal effect; on the % scale 0 is the no-effect control and ±100 the full control effect
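Cytotoxicity counterscreen: CellTiter-Fluor fluorescence was measured in A549 ARE_Fluc cells after 18-24 h of compound exposure in a concentration series. The subsequent BugLite luminescent read reports ARE-luciferase activity.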
Nrf2 inh: Nrf2 qHTS screen for inhibitors; A549 ARE-Fluc reporter, luciferase luminescence, 18-24 h; Potency, µM (doses to about 46 µM), for the others: at the top dose activity change, negative = inhibition, usual class: inhibitors; hit rate 2.1% among 360,000; AID 504444, 2011; further: potency means the concentration at half of the fitted maximal effect; on the % scale 0 is the no-effect control and ±100 the full control effect; nearly all actives have a fitted effect of over 60% in size
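Quantitative HTS in A549 cells stably bearing an antioxidant response element-firefly luciferase construct. Inhibition of Nrf2-driven transcription was scored by luminescence after 18-24 h of compound exposure at 37 °C.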
Nrf2 ARE act: qHTS of Nrf2 Activators; Potency, µM (titrated, usually from 46.1 µM), without a hit: at the highest dose activation, most hits filed as activators; AREc32 ARE-luciferase reporter (MCF7-derived line), luminescence, 24 h; hit rate 0.31% among 410,000; further: potency means the concentration at half of the fitted maximal effect; % of control where 0% means no effect; nearly all actives have a fitted effect of over 65% in size
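For detection, Steady-Glo was added and plates sat 30 min at RT; before that, AREc32_Fluc cells grown overnight in OPTI-MEM/5% FBS had been treated with 23 nL compound for 24 hr at 37 deg C.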
miR-21 act: qHTS Assay for Modulators of miRNAs and/orActivators of miR-21; HeLa miR-21 FLuc reporter, luciferase, 48 h; Potency, µM (series often up to 38.3 µM), without a hit: top-dose activity change, positive = activation, most hits filed as activators; 340,000 tested, under 10 active; AID 2288, 2010;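 further: % of control where 0% means no effect; miR-21 action dims this reporter so a rising signal means less miR-21 action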
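Compounds were titrated across several concentrations (up to approximately 40 uM) and incubated 48 hours with HeLa miR-21-FLuc reporter cells (miR-21 target sequence downstream of FLuc, endogenous miR-21). Readout was firefly luciferase luminescence after lytic detection reagent.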
* hit, by the source's call; ? = inconclusive; / = no result given; [ ] = remark or other dose. In the library only some 2.3% were active in any assay of this set; here they are far more common. The call rests on the fitted dose curve; in most records, active means well fitted curve in the direction sought with a large enough effect; inconclusive means small, poorly fitted or top-dose-only effect, or another doubt; inactive means no such curve, though single readings can be large; an effect the other way counts as inactive or inconclusive.

SMILES | Mito fusion act | A549 tox | Nrf2 inh | Nrf2 ARE act | miR-21 act
CCOC(=O)c1ccc(S(=O)(=O)N2CCN(c3nc(-c4ccccc4)nc4ccccc34)CC2)cc1 | / | -1% | ? | / | /
CC(/C=N/NC(=O)c1nnn(-c2nonc2N)c1CN1CCCCC1)=C\c1ccccc1 | 0% | ? | 5.2µM* | 2% | 0%
O=C(NCC1CCCN1S(=O)(=O)c1cccs1)c1ccc(Cl)cc1 (stereo unspecified) | -25% | -5% | 23µM* | 0% | /
Oc1ccc(N=Nc2ccc3ccccc3c2)cc1 | -28% | -23% | 2.6µM* | 10% | -33%
COc1ccc(Cl)cc1-c1nc(-c2ccncc2)no1 | 7% | 0% | ? | 6.3µM* | -11%
Cc1ccccc1Nc1c(-c2ccc(Cl)s2)nc2ccccn12 | / | 4% | 2% | / | /
O=C(CSc1ccc(F)cc1)N1CCC(c2nc3ccccc3s2)CC1 | -5% | -10% | 18µM* | 4% | 19%
O=C(COc1ccccc1[N+](=O)[O-])Nc1ccc(N2CCN(C(=O)c3cccs3)CC2)cc1 | 7% | -13% | 5.8µM* | 3% | 28%
COCCN1Cc2c(sc(C)c2C)N(C(=O)c2ccccc2)C1 | 2% | 1% | ? | ? | -44%
CC1(c2nnc(Cc3ccccc3)o2)CC(c2ccc(OC(F)(F)F)cc2)=NO1 (stereo unspecified) | 6% | -12% | 23µM* | 1% | /
CC(C)c1nn2c(=O)cc(COC(=O)CNC(=O)c3ccccc3Cl)nc2s1 | / | -1% | -8% | 1% | -1%
Cc1ccc(C(=O)CC2(O)C(=O)N(CCc3ccccc3)c3ccc(Cl)cc32)cc1 (stereo unspecified) | / | ? | -12% | 0% | ?
CCOc1ccc(-c2n[nH]c3c2C(c2cccs2)N(c2ccc(Br)cc2)C3=O)cc1 (stereo unspecified) | / | -24% | 23µM* | 0% | ?
COc1ccc(-c2nc(C)c(CCNC(=O)C(=O)Nc3ccccc3C#N)s2)cc1OC | / | -4% | / | 0% | -19%
C=C(C)n1c(=O)n(Cc2ccc(C)cc2)c2ccccc21 | 1% | -22% | 16µM* | 0% | -8%
O=C(C1CCC(CNS(=O)(=O)c2cccs2)CC1)N1CCN(c2ccc(Cl)cc2)CC1 (stereo unspecified) | 0% | ? | 8.2µM* | 7% | ?
COc1cc(/C=N/NC(=O)c2nnn(-c3nonc3N)c2C(C)C)ccc1OCc1ccc(F)cc1 | -11% | ? | 16µM* | 0% | 1%
CC(C)(C)OC(=O)NCc1nnc(-c2cc3ccccc3[nH]2)o1 | / | 14% | ? | / | /
COc1ccc(NC(=O)C2CCN(S(=O)(=O)c3ccc4c(c3)NC(=O)C(C)S4)CC2)cc1 (stereo unspecified) | 0% | -3% | 23µM* | 1% | 27%
Cc1ccc(Nc2c(-c3ccc(N(C)C)cc3)nc3ccccn23)cc1 | / | -13% | -28% | 4% | -55%
CCOc1ccccc1NC(=O)CSc1n[nH]c(=O)n1-c1ccccc1 | / | 2% | ? | 0% | /
Cn1c(C(=O)N2CCN(c3cccc(C(F)(F)F)c3)CC2)cc2sccc21 | -16% | -29% | 26µM* | 0% | -8%
O=C(c1ccc(S(=O)(=O)c2ccccc2Cl)c([N+](=O)[O-])c1)N1CCN(Cc2ccccc2)CC1 | 24% | ? | 18µM* | 19% | 20%
Cn1cc(-c2cc3n(n2)CCC(=O)N3CCCC(=O)NCc2ccccc2Cl)c2ccccc21 | / | 11% | / | 5% | 1%
COc1ccc(-c2nc(CNC(=O)NC3CCCCC3)c(C)o2)cc1 | / | 0% | / | 1% | -1%
SMILES | Mito fusion act | A549 tox | Nrf2 inh | Nrf2 ARE act | miR-21 act
COc1cccc(C#CC2=CC(=O)C[C@H](c3ccc(F)cc3)C2)c1 | / | / | / | 16µM* | /
COc1cc2c(O)c3c(c(-c4ccc5c(c4)OCO5)c2cc1OC)C(=O)OC3 | 0% | 18µM* | ? | 6% | 19%
COc1cc(SC)ccc1C(=O)N1CCN(Cc2ccccc2)CC1 | 4% | 1% | -29% | 2% | 5%
COc1ccccc1NC(=O)CSCC(=O)N1c2ccccc2CCc2ccccc21 | ? | ? | 18µM* | 2% | 6%
CCOc1ccc(OCC(=O)N2CCN(S(=O)(=O)c3ccccc3)CC2)cc1 | / | / | / | -1% | /
Cn1nnc2c(N3CCN(Cc4ccccc4)CC3)ncnc21 | / | 8% | ? | / | /
O=C(NCc1ccccc1F)C(=O)NCC(c1ccc2c(c1)OCO2)N1CCOCC1 (stereo unspecified) | / | 9% | / | 1% | -2%
Cc1c(-c2nc(-c3ccc4c(c3)OCO4)no2)nnn1-c1cccc(C(F)(F)F)c1 | / | 11% | ? | 0% | 3%
CCN1C(=O)[C@H]2[C@@H](c3ccc(-c4ccccc4)cc3)N[C@@](C)(C(=O)OC)[C@H]2C1=O | 20% | -1% | 4% | 0% | /
Cc1ccc(S(=O)(=O)Nc2ccc(NS(=O)(=O)c3ccc(C)cc3)c3ncccc23)cc1 | / | -6% | ? | / | /
Oc1ccccc1C1C=C(c2ccc3c(c2)OCO3)NC(c2cccc(Cl)c2)N1 (stereo unspecified) | / | 7% | 8% | / | /
CCOC(=O)c1cccc(NC(=O)c2cc(S(=O)(=O)N3CCCCCC3)cn2C)c1 | / | -2% | / | 1% | 8%
CCN(Cc1cccs1)c1ncnc2ccc(-c3ccc4c(c3)OCO4)cc12 | / | 1% | -30% | / | /
Cc1cc2occ(CC(=O)N(C)CC(=O)Nc3cccc(F)c3)c2cc1C | 27% | ? | 26µM* | 3% | -2%
Cc1ccc(NC(=O)N2CCN(c3cc(-c4noc(C)n4)ccc3C)CC2)c(F)c1 | / | -1% | / | 4% | 9%
CC(=O)Nc1cccc(Oc2ncnc3scc(-c4ccc(C)cc4)c23)c1 | ? | ? | 18µM* | 0% | 19%
Cn1c(NC(=O)/C=C\c2ccccc2)cc(=O)n(C)c1=O | 4% | 3% | ? | 11µM* | -38%
N#Cc1ccccc1NC(=O)c1ccccc1OCC(=O)Nc1ccc2c(c1)oc1ccccc12 | / | 3% | ? | 3% | /
CC(=Nc1ccc(O)cc1)c1sc2ccccc2c1O | -2% | -25% | ? | ? | -37%
CNc1cc2c(cc1S(=O)(=O)Nc1ccc(C)c(C)c1)CCC(=O)N2 | / | 4% | ? | / | /
CCCCCCCOC(=O)C1=C(C)Nc2ncnn2C1c1cccs1 (stereo unspecified) | 14% | -5% | 26µM* | -1% | 7%
COc1ccc2c(c1)c(C(C)=O)c(C)n2CCc1ccccc1 | 27% | -18% | 13µM* | -1% | 9%
O=C(OCC#CCSc1nnc(-c2cccc3ccccc23)o1)c1ccccc1 | / | -6% | -3% | / | /
C[C@H]1O[C@@H](n2cc(F)c(=O)[nH]c2=O)[C@H](O)[C@H]1O | 1% | / | / | / | /
COc1cc(C(=S)N2CCCC2)ccc1O | 0% | -9%[1.84 µM] | 2% | -1% | 0%
